The values that follow come from PubChem BioAssay (NCATS).

Inconclusive results are not listed. The source made the active and inactive calls. The call rests on the fitted dose curve; in most records, active means well fitted inhibition curve with a large enough effect; inconclusive means small, poorly fitted or top-dose-only effect; inactive means flat fitted curve, though single readings scatter.
Potency means the concentration at half of the fitted maximal effect.

Tyrosyl-DNA phosphodiesterase 1 (Homo sapiens), sequence (Q9NUW8 whole entry, looked up): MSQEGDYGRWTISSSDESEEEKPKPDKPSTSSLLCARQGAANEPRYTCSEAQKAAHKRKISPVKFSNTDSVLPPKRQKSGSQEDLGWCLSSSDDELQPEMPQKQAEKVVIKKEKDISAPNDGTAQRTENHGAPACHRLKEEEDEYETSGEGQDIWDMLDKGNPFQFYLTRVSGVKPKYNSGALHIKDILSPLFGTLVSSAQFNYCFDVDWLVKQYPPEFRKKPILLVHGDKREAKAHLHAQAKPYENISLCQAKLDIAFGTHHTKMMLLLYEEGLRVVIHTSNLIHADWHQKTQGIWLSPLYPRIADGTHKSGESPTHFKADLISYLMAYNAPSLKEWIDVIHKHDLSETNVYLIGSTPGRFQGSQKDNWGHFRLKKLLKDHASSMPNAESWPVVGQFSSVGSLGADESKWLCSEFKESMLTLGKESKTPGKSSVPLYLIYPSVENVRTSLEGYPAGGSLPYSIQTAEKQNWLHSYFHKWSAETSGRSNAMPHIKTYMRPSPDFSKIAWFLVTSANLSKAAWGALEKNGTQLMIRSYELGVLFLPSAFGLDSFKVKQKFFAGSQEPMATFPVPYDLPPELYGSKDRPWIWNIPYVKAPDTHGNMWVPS

This test has as its target Tyrosyl-DNA phosphodiesterase 1 (Homo sapiens) (UniProt Q9NUW8). As to the kind of experiment: Confirmation Assay for Inhibitors of Tyrosyl-DNA Phosphodiesterase (TDP1) (AID 489007). Further: nearly all actives have a fitted effect of over 40% in size. The following applies: recombinant human TDP1 enzymatic activity, dose-response. The source says:
Human tyrosyl-DNA phosphodiesterase I (Tdp1) is a rational anticancer target because this enzyme is involved in the repair of DNA lesions created by the trapping of human DNA topoisomerase I (Top1) following treatment by anticancer agents such as camptothecins. Recombinant Tdp1 was expressed and purified from E. coli in the laboratory (Anthony et al, Nucleic Acids Research, 2007, Vol. 35, 4474-4484). A Tdp1 DNA substrate bearing a 5' biotin and a 3' phospho-tyrosine was obtained by custom synthesis. This oligonucleotidic DNA substrate was subsequently coupled to a fluorescein isothiocyanate (FITC) group via the free amino group present on the phospho-tyrosine. Tdp1 was screened against the NCGC small molecule library using the AlphaScreen (AS) detection method in which a streptavidin donor AS bead is bound at the 5' end and an anti-FITC AS acceptor bead is bound at the 3' end of the DNA oligonucleotidic substrate. In the presence of Tdp1, the enzyme cleaves the tyrosine-FITC group, leaving a 3' end phosphate on the DNA substrate. This cleavage reaction results in a loss of signal in AS.
This BioAssay is a confirmation of followup compounds from primary TDP1 screen (AID:485290)
NIH Molecular Libraries Probe Production Network [MLPCN]
NIH Chemical Genomics Center [NCGC]
Assay Provider: Yves Pommier and Christophe Marchand, National Cancer Institute
Assay Title: qHTS Assay for Inhibitors of Tyrosyl-DNA Phosphodiesterase (TDP1)
[1] 3 ul of buffer is dispensed in columns 3 & 4 as negative control (no enzyme and maximum signal),
[2] 3 ul of enzyme (1 nM final) is dispensed in columns 1,2, 5-48,
[3] 1 ul of substrate (15 nM final) is dispensed throughout the plate,
[4] 1 ul of AS donor/acceptor bead mix (10 ug/ml final) is dispensed throughout the plate
3 ul of Tdp1 enzyme is dispensed to 1536-well Kalypsys black solid bottom plates. Compounds and controls (23 nl) are transferred via Kalypsys Pin Tool. The plates are incubated for 15 min at room temperature, and then 1 ul of substrate is added to start the reaction. After 5 min incubation at room temperature, 1 ul of AS donor/acceptor bead mix is added and the plates are further incubated for 10 min at room temperature. The detection is then performed on a PerkinElmer Envision reader.
Take `Fc1ccc(C2CC(c3cccs3)=NN2c2ccccc2)cc1` (stereo not given): the Potency was 15.8 µM (active).

Regarding `O=C(O)c1cccc(-n2cccc2/C=C2/NC(=O)N(c3ccc(Cl)cc3)C2=O)c1`, the Potency was 1.62 µM (active).

Take `O=C(O)CNC(=O)CC1S/C(=N/N=C2/NC(=O)CS2)NC1=O` (stereo not given): the Potency is 89.1 µM (active).

Take `Nc1ccc2c(c1Cl)C(=O)c1ccc(N)c(Cl)c1C2=O`: the Potency was 3.55 µM (active).

As for `Cc1cc(C(=O)O)ccc1-c1ccc(/C=C2\NC(=O)N(Cc3ccc(F)cc3)C2=O)o1`, the Potency was 4.47 µM (active).

On to `NC(=O)c1oc2ccccc2c1NC(=O)c1nc2ccccc2s1`, for which the Potency is 15.8 µM (active).

As to `O=c1cc(CCl)nc2sc3ccccc3n12`, the Potency is 14.1 µM (active).

As to `O=C(O)c1cc(-c2ccc(/C=C3\NC(=O)N(c4ccccc4)C3=O)o2)ccc1Cl`, the Potency was 7.08 µM (active).

Consider `CC1(C)OC(=O)C(=Cc2ccc(-c3ccc(Cl)c(C(=O)O)c3)o2)C(=O)O1`, for which the Potency is 14.1 µM (active).

Turning to `O=C(CSc1nc2ccccc2[nH]1)NC1CCCC1`, the Potency was 14.1 µM (active).

As to `CC1=CCC(C(=O)O)C(C(=O)Nc2ccc(-c3nc4ccc(C)cc4s3)cc2)C1` (stereo not given), the Potency was 31.6 µM (active).

For `O=C(O)C1CC=CCC1C(=O)Nc1ccccc1` (stereo not given), the Potency was 14.1 µM (active).

Turning to `Cc1ccc(CNC(=O)CCS(=O)(=O)c2ccc(Br)cc2)cc1`, the Potency was 12.6 µM (active).

For `CS(=O)(=O)C1=NSC2=NC(=O)/C(=C\c3cccn3-c3ccc(Cl)cc3)C(=N)N21`, the Potency was 5.01 µM (active).

Turning to `Cc1ccc(NC(=O)CN2C(=O)S/C(=C\c3ccc(-c4cccc(C(=O)O)c4C)o3)C2=O)cc1`, the Potency is 11.2 µM (active).

As for `COC(=O)c1cc(NC(=O)c2ccc3c(c2)NC(=O)c2ccccc2S3)cc(C(=O)OC)c1`, the Potency is 25.1 µM (active).

Turning to `c1ccc(N2N=C(c3cccs3)CC2c2ccco2)cc1` (stereo not given), the Potency is 112 µM (active).

`Cc1c(C(=O)O)sc2nc3n(c(=O)c12)CCC3`: the Potency is 6.31 µM (active).

In the case of `O=C(O)C1Cc2ccccc2CN1C(=O)COc1ccc(Br)cc1` (stereo not given), the Potency is 15.8 µM (active).

As for `Cc1ccc(Oc2cc(-n3nc(C)cc3C)ncn2)cc1`, the Potency is 112 µM (active).

`O=C(CCc1n[nH]c(=O)[nH]c1=O)N/N=C/c1ccco1`: the Potency was 31.6 µM (active).

Take `CCCCC#Cc1ccccc1CC(=O)Nc1ccccc1`: the Potency was 31.6 µM (active).

For `Cc1nc2ccc(C(=O)O)cc2c2c1CC(C)S2` (stereo not given), the Potency was 31.6 µM (active).

Regarding `COc1ccc(-c2nc3c(c(SCC(=O)Nc4ccc(C(=O)O)cc4)n2)Cc2ccccc2O3)cc1`, the Potency is 1.62 µM (active).

For the compound `C=CCc1cccc2cc(C(=O)Nc3ccc(S(=O)(=O)Nc4nnc(CC)s4)cc3)c(=O)oc12`, the Potency is 15.8 µM (active).

For the compound `CO/N=C(/C(=O)NC1C(=O)N2C(C(=O)O)=C(COC(N)=O)CSC12)c1ccco1` (stereo not given), the Potency was 6.31 µM (active).

With `NC(=O)COC(=O)c1ccc(S(=O)(=O)NCc2ccco2)cc1`, the Potency was 126 µM (active).

As for `O=C1NN(c2ccccc2)C(=O)/C1=C/c1ccc(-c2ccc(Cl)c(C(=O)O)c2)o1`, the Potency is 7.08 µM (active).

With `CN(C)/C=C/C=C1C(=O)CCCC1=O`, the Potency is 89.1 µM (active).

As to `O=C(O)c1ccc(-c2ccc(/C=C3\NC(=O)N(Cc4ccc(Cl)cc4)C3=O)o2)cc1Cl`, the Potency was 3.55 µM (active).

For the compound `N#CC(C#N)=Cc1cccn1-c1ccc(C(=O)O)cc1`, the Potency was 3.98 µM (active).

As to `CC(=O)Nc1ccc2nc3c(=O)[nH]c(=O)[nH]c3nc2c1`, the Potency is 4.47 µM (active).

As to `Cc1cc(C=O)c(C)n1-c1cccc(C(=O)O)c1`, the Potency was 7.94 µM (active).

For `Cc1nn(-c2ccccc2)c(C)c1S(=O)(=O)O`, the Potency is 25.1 µM (active).

For `O=C(CSc1nnc(SCc2ccc(Cl)cc2)s1)N/N=C/c1c[nH]c2ccccc12`, the Potency is 5.01 µM (active).

Take `Cc1ccc(NC(=O)CN2C(=O)N/C(=C/c3cccn3-c3ccc(C(=O)O)cc3)C2=O)cc1`: the Potency was 0.282 µM (active).

For `CC(=O)c1ccc(NC(=O)c2ccc3nc(-c4ccco4)c(-c4ccco4)nc3c2)cc1`, the Potency was 7.08 µM (active).

In the case of `COc1ccc(/C=N/N=C2/NC(=O)C(CC(=O)O)S2)cc1OCc1ccc(Cl)cc1Cl` (stereo not given), the Potency was 39.8 µM (active).

In the case of `Clc1ccc(N2N=C(c3cccs3)CC2c2ccco2)cc1` (stereo not given), the Potency is 11.2 µM (active).

As for `O=c1c2nc(Br)n([C@@H]3O[C@@H]4CO[P@@](O)(=S)O[C@H]4[C@H]3O)c2nc2[nH]c(-c3ccccc3)cn12`, the Potency was 12.6 µM (active).
